# Source: PubChem BioAssay (National Center for Advancing Translational Sciences (NCATS))
# FLuc modulator – firefly luciferase modulation, counter-screen for miR-21 project | Potency, µM (doses to about 57.5 µM), without a hit: top-dose activity change, negative = inhibition, usual class: inhibitors | AID 588342 | 6.9% of 360,000 active | purified FLuc, Km substrates, luminescence inhibition | P08659;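 note: plate controls were vehicle for no effect and reference inhibitor for full effect; nearly all actives have a fitted effect of over 55% in size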
# Target sequence (P08659 whole entry, looked up): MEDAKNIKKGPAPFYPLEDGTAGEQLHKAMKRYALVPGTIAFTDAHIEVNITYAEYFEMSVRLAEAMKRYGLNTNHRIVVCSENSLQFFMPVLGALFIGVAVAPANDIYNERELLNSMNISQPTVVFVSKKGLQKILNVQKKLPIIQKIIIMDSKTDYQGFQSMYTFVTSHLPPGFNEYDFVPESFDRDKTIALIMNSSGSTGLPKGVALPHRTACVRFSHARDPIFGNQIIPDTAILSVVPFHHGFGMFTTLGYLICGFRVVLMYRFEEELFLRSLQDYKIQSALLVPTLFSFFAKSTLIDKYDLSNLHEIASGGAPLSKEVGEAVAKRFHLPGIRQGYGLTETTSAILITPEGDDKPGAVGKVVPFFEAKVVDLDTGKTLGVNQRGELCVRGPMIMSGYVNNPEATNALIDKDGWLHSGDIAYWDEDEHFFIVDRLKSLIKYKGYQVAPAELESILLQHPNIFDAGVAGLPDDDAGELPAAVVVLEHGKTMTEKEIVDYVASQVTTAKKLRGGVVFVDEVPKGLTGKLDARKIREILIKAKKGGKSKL
#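 Purified P. pyralis luciferase, 10 nM final, with Km-level 10 uM D-luciferin and 10 uM ATP in 50 mM Tris acetate pH 7.5, 10 mM Mg acetate, 0.01% Tween-20, 0.05% BSA; 6-point qHTS titration about 60 µM downward; luminescence read.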
# Rab9 prom act – activators of Rab9 promoter; 2.8% of 320,000 active; Potency, µM (top dose mostly 9.22 µM), inactives show at the highest dose activation, negative = inhibition, usual class: activators; Huh7 Rab9 promoter-luciferase reporter, luminescence, 24 h; note: % of control where 0% means no effect; nearly all actives have a fitted effect of over 60% in size
#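 Luminescence read-out: Huh7 cells stably expressing Rab9-luciferase, treated 24 h with compound at 37 °C, then lysed with luciferase reagent for 10 min at ambient before reading.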
# ELG1 genotox – inducers of genotoxicity in HEK293T ELG1-luciferase cells; AID 504466; Potency, µM (top dose mostly 46 µM), for the others: at the highest dose activity change, positive = activation, usual class: activators; HEK293T ELG1-luciferase reporter, luminescence, 16 h; 1.3% of 330,000 active; note: % of control where 0% means no effect; nearly all actives have a fitted effect of over 60% in size
#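 Step 1: seed 2,000 HEK293T ELG1-luciferase cells per well. Step 2: add compound or DMSO, incubate 16 hr at 37 °C. Step 3: ONE-Glo, 30 min at room temperature, read luminescence.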
# NPC1 prom act – activators of NPC1 promoter; Huh7 NPC1 promoter luciferase reporter, 24 h; Potency, µM (series often up to 9.22 µM), for inactives: top-dose activation, most hits filed as activators; 2.4% of 320,000 active; note: % of control where 0% means no effect; nearly all actives have a fitted effect of over 60% in size
#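 In 1536-well qHTS, Huh7 cells harboring an NPC1 promoter–luciferase construct received compound for 24 h; activation was quantified by luminescence following luciferase reagent addition.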
# ELG1 DNA repair – blocks ELG1-dependent DNA repair in HEK293T cells; 2.3% of 330,000 active; HEK293T ELG1-luciferase reporter, luminescence, 16 h; DNA damage induced by 5-fluorouridine; Potency, µM (titrated, usually from 46.1 µM), for inactives: at the top dose activity change, negative = inhibition, hits mostly inhibitors; note: % is set by controls: 0 for no effect and ±100 for the full control effect; nearly all actives have a fitted effect of over 55% in size
#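 In this reporter screen, reduction of luminescence relative to DMSO vehicle indicated activity. Compounds and 5-fluorouridine were added together to 2,000 cells per well, incubated for 16 hr at 37 °C, then developed with ONE-Glo.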
# SMN2 splice up – increases expression of the SMN2 splice variant; HEK293 SMN2-luciferase splicing reporter, luminescence, 30-36 h; Potency, µM (doses to about 46.1 µM), inactives show at the highest dose activity change, positive = activation, usual class: activators; 2.8% of 210,000 active; note: % of control where 0% means no effect; nearly all actives have a fitted effect of over 55% in size
#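 HEK293 cells carry an SMN2 minigene-luciferase reporter in which exon 7 inclusion puts luciferase in frame. Cells were seeded at 2000 cells/well, attached for 10-12 hours, then exposed to compounds for 30-36 hours at 37C before ONE-Glo luminescence.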
# * hit, by the source's call; ? = inconclusive; . = no result shown. The list is not random: actives were taken first. Their share in the collection is about 9.2%. Calls come from the whole dose curve; as a rule, active = well fitted curve in the direction sought with a large enough effect; inconclusive = small, poorly fitted or top-dose-only effect, or another doubt; inactive = no such curve, though single readings can be large; an effect the other way counts as inactive or inconclusive. Potency is the fitted concentration of half-maximal effect.
SMILES,FLuc modulator,Rab9 prom act,ELG1 genotox,NPC1 prom act,ELG1 DNA repair,SMN2 splice up
Cc1ccc(Sc2ccc(N3CCC(C(=O)Nc4cc(C)cc(C)c4)CC3)nn2)cc1,-10.6%,.,.,.,.,3.3%
Fc1ccc(NCc2cn3ccccc3n2)cc1,15.1µM*,3.98µM*,-2.8%,3.16µM*,?,?
C=CCNc1nc(-c2ccc(Cl)cc2)cs1,1.35µM*,2µM*,18.3%,2.82µM*,?,25.1µM*
COc1ccc(NC2=C(Cl)C(=O)N(CCc3ccccc3)C2=O)c(OC)c1,?,-1.5%,11.9%,2.8%,?,?
Cc1ccccc1SCC(=O)NNC(=O)c1ccccc1O,23.9µM*,20.4%,?,3.9%,-1.3%,.
CCCCNC(=O)CNC(=O)c1nn(-c2ccc(OC)cc2OC)c(=O)c2ccccc12,-5.4%,-0.9%,1.6%,-2.4%,7.9%,.
NC(=O)COC(=O)c1c2c(nc3ccccc13)CCCC2,-4.0%,6.2%,-9.7%,-5.7%,-0.5%,2.2%
C=CCn1c(SCC(=O)NC2CCCCC2)nnc1-c1sc(N)nc1C,1.6%,-1.5%,0.8%,0.1%,3.8%,-0.8%
NC(N)=NCCN1CCCCCCC1,.,.,.,.,.,7.0%
Cc1ccc(-n2nc(CO)c(C(=O)NCCCCc3ccccc3)n2)cc1C,?,.,.,.,.,9.2%
CC(C)C(=O)N1CCN(c2ccc(NC(=O)c3ccc([N+](=O)[O-])o3)cc2Cl)CC1,1.1%,-39.5%,-12.0%,-11.8%,-0.5%,-0.9%
Cc1ccc2oc(C(=O)N(C)Cc3ccc(C)o3)c(C)c2c1,26.9µM*,11.5%,11.8%,9.0%,?,.
COc1cc(OC)cc(-c2cc3nc(C)c(CCC(=O)Nc4ccc(F)c(Cl)c4)c(C)n3n2)c1,?,.,.,.,.,-10.8%
Cc1cc(/C=C2\C(=O)NN(c3ccccc3)C2=O)c(C)n1-c1ccccc1O,1.35µM*,2.82µM*,?,2.82µM*,?,.
Cc1ccc(C(=O)Nc2cc3c(cc2C)n(C)c(=O)c(=O)n3C)cc1,-11.0%,.,.,.,.,.
CCN1CCN(c2ccc(S(=O)(=O)N3CCCCC3)cc2NC(=O)COc2ccc(Cl)c(C)c2)CC1,-1.1%,1.4%,-19.4%,0.3%,23.1µM*,.
Cc1n[nH]c(C)c1CCc1nc2c3ccccc3nc(SCC(N)=O)n2n1,-2.6%,4.3%,-4.7%,-0.6%,23.1µM*,-10.0%
COc1ccc(-n2nc(C(=O)NCC(=O)NCCc3ccc(OC)c(OC)c3)c3ccccc3c2=O)cc1,-0.9%,1.5%,-13.3%,-8.1%,16.4µM*,.
COc1ccc(-c2cc3ccc(O)c(CN4CCC(C)CC4)c3oc2=O)cc1OC,-1.1%,.,.,.,.,.
O=C(NC1CCCCC1)c1ccc(CS(=O)(=O)Cc2ccccc2F)o1,-3.3%,21.5%,8.1%,10.7%,26.5%,10µM*
CCOc1ccc(S(=O)(=O)NC2CCCC2)cc1,3.3%,-3.0%,0.4%,0.2%,0.5%,.
COc1nc(-c2ccccc2)ccc1-c1noc(-c2ccco2)n1,8.49µM*,3.98µM*,20.6µM*,?,?,12.6µM*
CN(C1CCCCC1)S(=O)(=O)c1ccc2c(c1)CCC(=O)N2,3.0%,-7.8%,2.9%,3.8%,?,.
COc1ccccc1Nc1nc(-c2cccs2)cs1,4.78µM*,?,?,13.0%,?,11.2µM*
Cc1ccc(N2C(=O)CS(=O)C(c3ccccc3)C2=O)cc1C (stereo not drawn),12µM*,11.5%,13.5%,4.0%,13.2%,-2.8%
SMILES,FLuc modulator,Rab9 prom act,ELG1 genotox,NPC1 prom act,ELG1 DNA repair,SMN2 splice up
O=C(CCl)Nc1ccc2c(c1)OCO2,-7.4%,-9.5%,-10.0%,-9.5%,7.8%,-59.0%
C=CCNC(=O)/C(C#N)=C/c1c(N(Cc2ccccc2)Cc2ccccc2)nc2ccccn2c1=O,1.1%,-8.2%,-3.7%,-4.0%,13µM*,-31.9%
Cc1ccc(C(=O)Nc2ccc(N3CCN(S(C)(=O)=O)CC3)cc2)cc1C,6.5%,1.3%,-2.2%,0.0%,-11.4%,.
COCCN(Cc1cc2cc(C)ccc2n2nnnc12)C(=S)Nc1ccc(C)cc1,-3.3%,-5.5%,-2.4%,-1.8%,16.4µM*,-0.7%
CC(C)c1ccc(NC(=O)c2cccc(NC3=NC4CS(=O)(=O)CC4S3)c2)cc1 (stereo not drawn),6.01µM*,2.8%,10.7%,20.2%,?,.
COc1ccc(Cl)cc1NC(=O)c1nnn(Cc2cccc(C(F)(F)F)c2)c1N,4.6%,.,.,.,.,22.4%
COc1cccc(/C=N/Nc2ccc([N+](=O)[O-])cc2)c1O,2.39µM*,23.8%,?,?,?,.
Cn1c(=O)c2c(nc(CN3CCc4ccccc4C3)n2Cc2cccc(Cl)c2)n(C)c1=O,4.1%,-11.1%,-25.5%,0.0%,?,-12.2%
CCOc1cccc2cc(-c3csc(NC(=O)CCC(=O)NCCN4CCCCC4C)n3)c(=O)oc12 (stereo not drawn),10.7µM*,?,?,?,?,3.16µM*
CCc1ccc(S(=O)(=O)/N=C2/C=C(Sc3ncn[nH]3)C(=O)c3ccccc32)cc1,?,-8.1%,-15.2%,-10.9%,20.6µM*,-78.5%
CC1Cc2ccccc2N1C(=O)Cn1nnc(-c2ccccc2NC(=O)C2CCC2)n1 (stereo not drawn),0.6%,-4.4%,-6.7%,-1.5%,23.1µM*,-33.8%
Cc1cccc(S(=O)(=O)Nc2ccc(-c3cn4ccccc4n3)cc2)c1,16.9µM*,?,9.5%,27.1%,25.1%,?
C=CCOC(=O)C1=C(C)NC(SCC(=O)N(CC)CC)=C(C#N)C1c1ccccc1 (stereo not drawn),0.5%,-2.7%,-8.8%,2.6%,16.4µM*,-13.7%
Cc1ccc(-c2cc(-c3cccc(F)c3)n[nH]2)c(O)c1,?,3.98µM*,?,?,?,14.1µM*
Cc1ccc(C(=O)Nc2ccc(C(=O)O)cc2NC(=O)c2ccc(C)cc2)cc1,21.3µM*,22.0%,?,?,?,.
COc1cc(C(=O)Nc2cccc3cccnc23)cc(OC)c1OC,-9.4%,-6.2%,-7.8%,0.8%,20.6µM*,-6.8%
O=C(Nc1ccccc1OC(F)F)c1cc2c(s1)CCC2,21.3µM*,16.7%,9.0%,9.4%,?,25.1%
COc1ccc(Br)c(C(=O)Nc2ccc(F)cc2)c1,-2.1%,-1.7%,1.6%,-3.3%,13.3%,.
N#CC1=C(N)Oc2n[nH]c(-c3ccccc3)c2C12C(=O)Nc1ccccc12 (stereo not drawn),-0.8%,-4.9%,0.1%,0.5%,-1.1%,5.62µM*
CCOC(=O)c1nn(-c2c(C)n(C)n(-c3ccccc3)c2=O)cc1O,-0.1%,2.2%,-3.1%,-0.8%,-6.8%,2.7%
CCCCCCCNC(=O)C1(CC2CC(c3ccc(Cl)cc3)=NO2)CCN(C(=O)c2cc(OCC)c(OCC)c(OCC)c2)CC1 (stereo not drawn),9.6%,-3.0%,-4.1%,-4.4%,?,.
COc1ccc(NC(=O)c2cc3ccccc3cc2O)cc1,0.953µM*,2.24µM*,?,2.24µM*,?,.
Cc1ccc(C(=O)Nc2ccc(N3CCN(C)CC3)cc2)c(Cl)c1,23.9µM*,3.55µM*,?,3.55µM*,?,.
COc1ccc2nc(Nc3ccc4c(c3)OCO4)sc2c1,?,4.47µM*,5.8µM*,?,?,?
COc1cccc(N2CCN(C(=O)c3cc4c(=O)n(Cc5cccs5)ccc4nc3C)CC2)c1,-5.5%,.,.,.,.,.
